Our source for the z-score and composite z-score values is PubChem BioAssay.

Calls of active or inactive are those of the source.

Experiment [1] in a line: optical density shifts of acrAB sulA E. coli – strain DRC41, OD650, 48 h, E. coli filamentation inducer project, primary screen (AID 1152).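 Note: E. coli MC1000 strain DRC41 lacking acrAB efflux pump and sulA.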 The note with it: higher = more signal, called active from +8 up or from −8 down.
A short description of experiment [2]: probe aLefty1 binding on compound microarray – biochemical, small-molecule microarray, 635/667 nm fluorescence, primary screen (AID 1153).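 Note: score merges spot fluorescence with signal-to-noise ratio from the scanned slide images.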 The note with it: higher = more signal.
Experiment [3] can be described thus: plasmodial surface anion channel blockers, osmotic lysis – cell-based, P. falciparum Indochina, OD700, 1 h, primary screen (AID 1154). The note with it: P. falciparum Indochina infected RBC osmotic lysis, higher = more signal, called active from +8 up or from −8 down.
Experiment [4] in a line: plasmodial surface anion channel blockers, osmotic lysis – cell-based, P. falciparum Indochina, OD700, 2 h, primary screen (AID 1155).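 Note: lysis reports solute entry through the parasite surface anion channel PSAC.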 The note with it: P. falciparum Indochina infected erythrocytes, higher = more signal, called active from +8 up or from −8 down.
Experiment [5] can be described thus: changes in parasitized red cell lysis, either direction – P. falciparum Indochina, OD700, 3 h, PSAC antagonist project, primary screen (AID 1156). The note with it: P. falciparum-infected erythrocytes, osmotic lysis, higher = more signal, called active from +8 up or from −8 down.
The nature of experiment [6]: plasmodial surface anion channel blockers, osmotic lysis – cell-based, P. falciparum Indochina, OD700, 18 h, primary screen (AID 1157). The note with it: P. falciparum Indochina infected erythrocytes, osmotic lysis OD700, 18 h; higher = more signal, called active from +8 up or from −8 down.
Experiment [7] is described as follows: S6 kinase pathway phospho-S6 level changes – cell-based, A549, cytoblot, luminescence, serum-stimulated, primary screen (AID 1158).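 Note: serum-stimulated A549 lung adenocarcinoma cells; signal is phosphorylated S6 detected by cytoblot immunostaining with HRP secondary.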 The note with it: 5 h, higher = more signal.
For experiment [8], the target named is NADPH oxidase 2 (Homo sapiens) (UniProt P04839). Put plainly: compounds shifting NOX2 Amplex Red fluorescence – cell-based, HEK293-NOX2, PMA-stimulated, NOX inhibitor project, primary screen (AID 1159). Note: test concentration not given here. The note with it: 45 min, higher = more signal, called active from +8 up or from −8 down.
Sequence of NADPH oxidase 2 (Homo sapiens) (P04839 whole entry, looked up): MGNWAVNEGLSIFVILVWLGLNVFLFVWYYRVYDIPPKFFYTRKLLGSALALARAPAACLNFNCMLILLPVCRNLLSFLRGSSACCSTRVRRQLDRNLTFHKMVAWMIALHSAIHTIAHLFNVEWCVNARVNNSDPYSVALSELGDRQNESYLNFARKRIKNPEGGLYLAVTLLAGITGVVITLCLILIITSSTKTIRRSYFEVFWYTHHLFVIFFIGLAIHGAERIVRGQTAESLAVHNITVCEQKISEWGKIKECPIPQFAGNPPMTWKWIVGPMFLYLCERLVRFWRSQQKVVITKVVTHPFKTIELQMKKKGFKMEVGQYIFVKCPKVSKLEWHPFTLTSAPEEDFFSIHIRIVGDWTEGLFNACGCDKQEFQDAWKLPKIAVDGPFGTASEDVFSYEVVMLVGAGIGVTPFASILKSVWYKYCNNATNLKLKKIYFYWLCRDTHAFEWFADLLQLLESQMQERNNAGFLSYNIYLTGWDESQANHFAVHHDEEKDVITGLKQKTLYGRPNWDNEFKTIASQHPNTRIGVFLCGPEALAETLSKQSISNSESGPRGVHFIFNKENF
Experiment [9] concerns the target NADPH oxidase 4 (Homo sapiens) (UniProt Q9NPH5). Description: compounds shifting NOX4 Amplex Red fluorescence – cell-based, HEK293-NOX4, tetracycline-induced, NOX inhibitor project, primary screen (AID 1160). The note with it: HEK293-NOX4, Amplex Red H2O2 fluorescence, 45 min; higher = more signal, called active from +8 up or from −8 down.
Experiment [10] addresses NADPH oxidase 5 (Homo sapiens) (UniProt Q96PH1). Put plainly: compounds shifting NOX5 Amplex Red fluorescence – cell-based, HEK293-NOX5, NOX inhibitor project, primary screen (AID 1161). The note with it: HEK293-NOX5, ionomycin, 45 min, higher = more signal.
Experiment [11] is described as follows: compound effects on lung adenocarcinoma cell viability – A549, calcein-AM fluorescence, 48 h, basal, profiling panel (AID 1162). Note: test concentration not given here. The note with it: higher = more signal.
Experiment [12] is described as follows: compound effects on differentiated 3T3-L1 adipocyte viability – cell-based, 3T3-L1 adipocytes, calcein-AM fluorescence, 48 h, basal, profiling panel (AID 1163). Note: test concentration not given here. The note with it: 3T3-L1 adipocytes viability, higher = more signal.
Experiment [13] is described as follows: compound effects on hepatocellular carcinoma cell viability – HepG2, calcein-AM fluorescence, 48 h, basal, profiling panel (AID 1164). Note: test concentration not given here. The note with it: higher = more signal.
Experiment [14] can be described thus: compound effects on multiple myeloma cell viability – MM1S, calcein-AM fluorescence, 48 h, basal, profiling panel (AID 1165).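 Note: viability of MM1S multiple myeloma cells under basal unstimulated conditions; test concentration not given here.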 The note with it: higher = more signal.
Experiment [15] is described as follows: calcein-AM signal in unstimulated myeloma cells – cell-based, calcein-AM fluorescence, 48 h, PK04 Diversity Set, profiling panel (AID 1166).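 Note: cells grown under basal conditions without added stimulus; test concentration not given here.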 The note with it: RPMI8226 myeloma viability, higher = more signal.
Experiment [16] can be described thus: JC-1 mitochondrial signal, unstimulated HepG2 cells – cell-based, JC-1 fluorescence, 24 h, 100 nL compound, profiling panel (AID 1167). Note: test concentration not given here. The note with it: HepG2 mitochondrial potential, higher = more signal.
Experiment [17] can be described thus: JC-1 mitochondrial signal, unstimulated adipocytes – cell-based, JC-1 fluorescence, 3T3-L1 adipocytes, 24 h, 100 nL compound, profiling panel (AID 1168). Note: test concentration not given here. The note with it: JC-1 mitochondrial fluorescence, higher = more signal, called active from +8 up or from −8 down.
The nature of experiment [18]: JC-1 mitochondrial signal, unstimulated myeloma cells – cell-based, JC-1 fluorescence, RPMI8226, 24 h, 100 nL compound, profiling panel (AID 1169). Note: test concentration not given here. The note with it: JC-1 mitochondrial potential fluorescence, higher = more signal.
A short description of experiment [19]: JC-1 mitochondrial signal, unstimulated MM1S myeloma – cell-based, JC-1 fluorescence, 24 h, 100 nL compound, profiling panel (AID 1170). Note: test concentration not given here. The note with it: MM1S mitochondrial potential, higher = more signal.
A short description of experiment [20]: resazurin metabolic signal in A549 cells – cell-based, resazurin fluorescence, 24 h, PK04 Diversity Set, profiling panel (AID 1171). Note: test concentration not given here. The note with it: A549 viability, higher = more signal, called active from +8 up or from −8 down.

Sequence of NADPH oxidase 4 (Homo sapiens) (Q9NPH5 whole entry, looked up): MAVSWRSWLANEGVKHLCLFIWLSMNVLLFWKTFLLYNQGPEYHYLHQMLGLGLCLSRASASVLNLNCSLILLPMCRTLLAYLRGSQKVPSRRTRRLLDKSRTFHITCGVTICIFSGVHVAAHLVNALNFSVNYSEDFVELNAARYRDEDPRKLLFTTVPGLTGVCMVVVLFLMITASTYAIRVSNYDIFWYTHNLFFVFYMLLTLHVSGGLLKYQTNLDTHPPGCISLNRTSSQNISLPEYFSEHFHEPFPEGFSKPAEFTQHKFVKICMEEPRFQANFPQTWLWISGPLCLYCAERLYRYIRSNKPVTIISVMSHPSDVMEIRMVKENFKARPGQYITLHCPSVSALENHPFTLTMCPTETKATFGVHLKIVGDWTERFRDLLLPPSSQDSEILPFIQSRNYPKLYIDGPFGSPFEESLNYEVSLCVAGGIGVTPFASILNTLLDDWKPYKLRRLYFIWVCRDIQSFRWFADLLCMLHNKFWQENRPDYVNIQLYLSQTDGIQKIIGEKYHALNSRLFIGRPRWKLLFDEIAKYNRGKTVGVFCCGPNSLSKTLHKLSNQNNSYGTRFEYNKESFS
Sequence of NADPH oxidase 5 (Homo sapiens) (Q96PH1 whole entry, looked up): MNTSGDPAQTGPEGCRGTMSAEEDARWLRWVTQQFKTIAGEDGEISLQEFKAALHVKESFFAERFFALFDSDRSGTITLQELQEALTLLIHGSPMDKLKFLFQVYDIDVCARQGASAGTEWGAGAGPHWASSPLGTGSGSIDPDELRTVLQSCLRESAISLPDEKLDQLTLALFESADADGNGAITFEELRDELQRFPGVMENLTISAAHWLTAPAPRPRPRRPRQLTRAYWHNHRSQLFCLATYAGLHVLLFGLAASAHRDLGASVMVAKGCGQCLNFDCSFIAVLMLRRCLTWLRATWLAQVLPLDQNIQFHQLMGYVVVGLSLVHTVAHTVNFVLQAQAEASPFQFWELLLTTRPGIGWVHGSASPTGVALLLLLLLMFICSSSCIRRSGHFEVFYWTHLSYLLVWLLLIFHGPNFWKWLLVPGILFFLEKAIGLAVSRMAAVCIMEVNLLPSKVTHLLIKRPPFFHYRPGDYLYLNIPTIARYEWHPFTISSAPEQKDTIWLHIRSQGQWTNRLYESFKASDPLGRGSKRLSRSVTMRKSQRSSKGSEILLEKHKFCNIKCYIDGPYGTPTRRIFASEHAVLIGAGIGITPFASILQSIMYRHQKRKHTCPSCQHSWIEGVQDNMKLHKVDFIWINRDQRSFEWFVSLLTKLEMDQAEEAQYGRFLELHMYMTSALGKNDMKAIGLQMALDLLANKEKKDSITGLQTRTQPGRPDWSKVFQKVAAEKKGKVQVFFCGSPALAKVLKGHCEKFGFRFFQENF

As to `O=C1O[C@@H](c2ccccc2)[C@@H](c2ccccc2)N2[C@@H](c3ccc(O)cc3)[C@]3(C(=O)Nc4ccc(C#CC5=CCCCC5)cc43)[C@@H](C(=O)N3CCN(c4ncccn4)CC3)[C@H]12`, the z-score is 1.29 (inactive) in experiment [1]; 0.445 (inactive) in experiment [3]; 0.35 (inactive) in [4]; -4.76 (inactive) in [5]; 0.614 (inactive) in experiment [6]; 0.401 in experiment [7]. Moreover, the z-score in experiment [8] was 0.532 (inactive); in experiment [9], 0.278 (inactive); in experiment [10] it was 0.904; in [11] it was -1.9; in experiment [12], 0.0112; in experiment [13], -1.25. Moreover, the z-score in experiment [14] was -1.2; in experiment [15], -2.78; in experiment [16], -0.703; in experiment [17], 0.701 (inactive); in [18], -0.588; in [19], -0.877. Further, in [20], the z-score is 0.785 (inactive). The molecule further yielded a composite z-score in [2] of 0.257.
Regarding `C=CC[C@@]1(C(=O)N2CCCCC2)N=C(c2ccc(OCCCO)cc2)O[C@@H]1c1ccccc1`, the z-score is 0.659 (inactive) in experiment [1]; 26.1 (active) in [3]; 11.4 (active) in experiment [4]; 2.02 (inactive) in [5]; 1.97 (inactive) in [6]; -0.499 in experiment [7]. The z-score in [8] was -0.432 (inactive); in experiment [9], 0.174 (inactive); in experiment [10], -1.66; in experiment [11], -0.721; in experiment [12] it was 0.533; in experiment [13] it was 0.292. In addition, the z-score in [14] is -1.3; in experiment [15], -1.13; in experiment [16], -0.381; in experiment [17] it was -0.282 (inactive); in [18] it was -1.09; in experiment [19] it was 0.0448. For the same molecule, in experiment [20], the z-score is 2.5 (inactive). The composite z-score in [2] worked out at 0.683.
`COCCOC(=O)N1C(=O)[C@@]2(c3cc(C#CC4=CCCCC4)ccc31)[C@H](C(=O)N1CCN(c3ncccn3)CC1)[C@H]1C(=O)O[C@H](c3ccccc3)[C@H](c3ccccc3)N1[C@@H]2c1ccc(O)cc1`: the z-score in experiment [1] was -0.386 (inactive); in experiment [3] it was 1.65 (inactive); in experiment [4] it was 1.5 (inactive); in experiment [5] it was 0.116 (inactive); in experiment [6] it was 0.824 (inactive); in experiment [7] it was 1.13. Moreover, the z-score in experiment [8] is 1.11 (inactive); in experiment [9] it was 0.482 (inactive); in experiment [10], 1.2; in experiment [11], 0.463; in experiment [12], 0.218; in experiment [13], 1.15. The z-score was 0.269 in [14]; -0.802 in experiment [15]; -1.16 in experiment [16]; 0.207 (inactive) in experiment [17]; -0.31 in experiment [18]; -1.3 in experiment [19]. For the same molecule, the z-score in [20] was -0.869 (inactive). This molecule also gave a composite z-score in experiment [2] of 0.315.
As to `COC(=O)C[C@H]1O[C@]2(C(=O)N(C)c3ccccc32)[C@@H](C)[C@@H]1[Si](C)(C)c1ccc(C)cc1`, the z-score is 1.6 (inactive) in experiment [1]; 2.58 (inactive) in experiment [3]; 0.894 (inactive) in experiment [4]; 0.0094 (inactive) in [5]; 0.426 (inactive) in experiment [6]; 0.559 in experiment [7]. The z-score in experiment [8] is 0.626 (inactive); in experiment [9], 0.00059 (inactive); in experiment [10] it was -1.59; in [11], -1.55; in [12], 0.163; in experiment [13], -0.151. Also, the z-score in [14] is -1.5; in experiment [15], -4.12; in experiment [16], -0.39; in experiment [17], 0.329 (inactive); in experiment [18], -0.991; in experiment [19], 0.413. Besides, in experiment [20], the z-score is -0.447 (inactive). Moreover, the composite z-score in experiment [2] is -0.0789.
`O=C1NC(=O)C2C1C=CC(C(O)c1ccc3c(c1)OCO3)N2Nc1ccccn1` (stereo not given): the z-score is -0.0438 (inactive) in [1]; -0.113 (inactive) in experiment [3]; -0.665 (inactive) in [4]; -0.752 (inactive) in [5]; -0.839 (inactive) in experiment [6]; 0.883 in experiment [7]. Further, the z-score is -1.27 (inactive) in experiment [8]; -3 (inactive) in [9]; -1.73 in experiment [10]; 0.732 in experiment [11]; -1.11 in experiment [12]; 0.641 in experiment [13]. In addition, the z-score in experiment [14] was 0.0178; in experiment [15] it was -0.12; in experiment [16], -0.465; in experiment [17] it was -0.0272 (inactive); in [18], 0.115; in experiment [19] it was -0.263. In addition, the z-score in [20] was -1.67 (inactive). Also, the composite z-score in [2] was -0.112.
As to `COC(=O)c1c(CC[C@@H](CO)NC(=O)N[C@H](Cn2cc(-c3ccccc3C)nn2)C(C)C)oc(C(C)=O)c1C(=O)OC`, the z-score in [1] was 0.206 (inactive); in [3], 0.791 (inactive); in [4] it was -0.0484 (inactive); in experiment [5] it was 1.56 (inactive); in experiment [6] it was -0.52 (inactive); in [7], 1.29. Further, the z-score in experiment [8] was -3.2 (inactive); in [9], -2.16 (inactive); in experiment [10], -1.77; in experiment [11], -0.657; in [12], 1.55; in [13], 0.308. Also, the z-score in experiment [14] is -0.759; in experiment [15], -0.607; in [16], -0.24; in experiment [17] it was 0.37 (inactive); in experiment [18], -0.353; in experiment [19] it was -1.27. Also, in experiment [20], the z-score is -1.26 (inactive). In experiment [2], this molecule showed a composite z-score of -0.112.
For the molecule `C=CCOC(=O)[C@H]1[C@@H]2C(=O)O[C@@H](c3ccccc3)[C@@H](c3ccccc3)N2[C@@H](c2ccc(OCCOC(=O)[C@H]3C[C@H]4C(=O)N[C@@H](Cc5ccccc5)C(=O)N4[C@H]3c3cccc(OCCO)c3)cc2)[C@]12C(=O)Nc1ccc(I)cc12`, the z-score in [1] is -0.386 (inactive); in experiment [3], 0.977 (inactive); in experiment [4] it was 0.856 (inactive); in experiment [5], -0.874 (inactive); in experiment [6], 0.84 (inactive); in experiment [7], -0.28. Further, the z-score is 2.07 (inactive) in experiment [8]; 1.35 (inactive) in experiment [9]; 1.52 in experiment [10]; -0.894 in [11]; -0.532 in [12]; 0.933 in [13]. Further, the z-score in [14] was -0.234; in experiment [15], -0.766; in experiment [16] it was -1.54; in experiment [17], -0.346 (inactive); in experiment [18] it was -0.713; in [19], -1.41. Moreover, the z-score in [20] was -0.461 (inactive). The molecule also had a composite z-score in experiment [2] of 1.29.
As to `Cc1ccc(S[C@]2(C(=O)O)CC(=O)N(Cc3ccccc3Cl)[C@@H]2c2ccc(CO)cc2)cc1`, the z-score in experiment [1] was 0.33 (inactive); in [3], 2.67 (inactive); in [4], -0.185 (inactive); in [5] it was 0.825 (inactive); in [6], 0.55 (inactive); in [7] it was 0.227. The z-score is 0.646 (inactive) in [8]; -1.5 (inactive) in experiment [9]; 0.432 in [10]; 0.322 in experiment [11]; 0.152 in experiment [12]; -0.0394 in experiment [13]. Besides, the z-score is -0.217 in experiment [14]; -1.44 in experiment [15]; -0.0706 in experiment [16]; -0.672 (inactive) in [17]; -0.509 in experiment [18]; 1.37 in experiment [19]. In addition, in [20], the z-score is -0.462 (inactive). The molecule also registered a composite z-score in [2] of -0.112.
